In the library only some 4.6% were active in any assay of this set; here they are far more common.
TIM10 inh = growth inhibitors of isogenic TIM10 control yeast, primary screen, counter-screen for tim10-1 yeast inhibitor project, luminescence, uHTS | inhibition, % at 10 µM | S. cerevisiae TIM10 strain growth, BacTiter-Glo luminescence, 24 h | actives 1.4% (n = 330,000);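 active = inhibition of 40% or more at the single tested concentration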;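 also: wild-type TIM10 isogenic control strain grown at permissive 25 °C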
SKKanGAS inh = S. pyogenes SKKanGAS growth inhibitors in kanamycin, primary screen, streptokinase expression inhibitor project, SKKanGAS strain, BacTiter-Glo luminescence; 6 h; inhibition, % at 7.5 µM; actives 1.3% (n = 300,000);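 active = mean replicate score, as percent of positive control median, at least 50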;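 also: strain carries kanamycin resistance gene driven by streptokinase promoter and grows in 40 µg/ml kanamycin; loss of luminescence reflects streptokinase promoter inhibition or plain growth inhibition; 0% = median of DMSO wells and 100% = positive control at its reference dose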
tim10-1 inh = growth inhibitors of tim10-1 mutant yeast, primary screen, luminescence, uHTS; S. cerevisiae tim10-1 ts strain growth, BacTiter-Glo, 24 h; inhibition, % at 20 µM; actives 2.2% (n = 330,000); AID 463190, 2010;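 active = inhibition of at least 40%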;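 also: mutant grown at 25 °C; 0% = DMSO wells with yeast and 100% = wells holding no yeast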
tim23-1 inh = growth inhibitors of tim23-1 mutant yeast, primary screen, luminescence, uHTS; S. cerevisiae tim23-1 growth, BacTiter-Glo luminescence, 24 h; inhibition, % at 20 µM; actives 1.3% (n = 330,000);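 active = growth inhibition of the mutant yeast at or above 50%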;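 also: temperature-sensitive mutant grown at 25 °C; plate controls were DMSO-treated mutant yeast for no effect and medium wells lacking yeast for full effect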
PfHsp90 set2 = growth inhibition of PfHsp90-expressing yeast, primary screen, antimalarial PfHsp90 inhibitor project, S. cerevisiae, BacTiter-Glo luminescence, single point, set 2; inhibition, % at 9.4 µM; actives 0.32% (n = 310,000); BacTiter-Glo ATP, 48 h; yeast lacking PDR1 and PDR3 efflux regulators; AID 504621, 2011;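 active = every replicate shows inhibition above about 80%, whatever the replicate mean, limit read from the data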;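 also: 0% = DMSO neutral controls and 100% = 20 µM radicicol positive controls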
NALP3 yeast inh = NALP3 inflammasome inhibitors in reconstituted yeast, primary screen, luminescence, uHTS | actives 0.39% (n = 330,000) | inhibition, % at 10 µM | Yeast reconstituted NLRP3/ASC/caspase-1, beta-gal luminescence, 24 h;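 active = inhibition of 50% or more; inactive = inhibition below 50%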;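 also: plate controls were induced DMSO wells for no effect and uninduced yeast grown without galactose for full effect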
Numbers without * were called inactive; x = not tested or not shown.

SMILES	TIM10 inh	SKKanGAS inh	tim10-1 inh	tim23-1 inh	PfHsp90 set2	NALP3 yeast inh
CN(C)S(=O)(=O)NCC1CCCN(Cc2ccc(-c3ccccc3)cc2)C1 (configuration not stated)	14	0	-4	15	1	12
CCOc1ccc2c(ccc(/C=C/c3cc(C)c4cccnc4c3O)[n+]2C)c1	x	x	x	x	115*	x
CC(C)C[C@H](NC(=O)N1CC(=O)Nc2ccccc21)C(=O)N[C@H](C(=O)O)c1ccccc1	x	63*	x	x	-20	x
CCN(Cc1ccccc1)S(=O)(=O)c1ccc(C(=O)Nc2nnc(-c3ccccc3OC)o2)cc1	1	94*	33	13	-54	6
NCCCn1c(C(=O)c2cc(Cl)c(N)c(Cl)c2)c2ccc([N+](=O)[O-])cc2[n+]1[O-]	0	63*	13	-13	-72	23
N/C(=N\OC(=O)C1CCCCC1)c1ccncc1	14	-12	19	11	4	-4
O=C(Cc1ccccc1)NCCS(=O)(=O)N1CCN(c2ccccc2)CC1	-5	54*	4	14	-13	18
O=C(CS(=O)(=O)Nc1ccc(F)cc1Cl)Nc1ccc(F)cc1Cl	3	-1	26	27	-32	3
O=C(CCN1C(=O)/C(=C\c2ccccc2)SC1=S)NNC(=O)c1ccccc1O	26	51*	-8	6	-14	9
CCCCn1c(NC(=O)C2CCCCC2)nc2ccccc21	17	97*	26	33	-12	14
O=C(NNC1=C(C(=O)C(F)(F)F)CCC1)c1ccccc1O	-5	87*	-55	36	15	7
CCOc1ccc(N2CC(C(=O)Nc3ccc(S(=O)(=O)Nc4nccs4)cc3)CC2=O)cc1 (configuration not stated)	3	2	-13	6	1	6
Cc1cccc(C)c1NC(=S)NN(Cc1ccccc1)c1ccccc1	0	17	27	0	6	11
COc1ccc2oc(C(=O)Nc3nc(-c4ccccn4)cs3)c(C)c2c1	-4	84*	6	8	2	6
C=CCn1c(C)cc(C(=O)CSc2nc3ccccc3c(=O)[nH]2)c1C	-64	x	-35	-50	100*	22
O=[N+]([O-])c1ccc(O)c(/C=N/NC2=NS(=O)(=O)c3ccccc32)c1	6	59*	18	1	2	24
COc1ccccc1-c1nc2cc(Cl)ccc2c(=O)n1O	10	4	-15	3	22	9
Cc1cc(=O)c(C(=O)O)cn1Nc1ccc(Cl)cc1	-5	65*	10	9	15	17
Cc1ccc(CS(=O)(=O)Cc2ccc(C(=O)NCCCN3CC(C)CC(C)C3)o2)cc1 (configuration not stated)	5	-4	-8	-11	5	-2
c1cncc(CNc2nc(-c3cccnc3)nc3ccccc23)c1	-14	4	13	20	-6	15
CCC1CC(=O)CCN1S(=O)(=O)c1ccc(C)cc1 (configuration not stated)	x	x	x	x	-10	x
Cc1cccnc1NCc1ccc(O)c2ncccc12	31	67*	19	-20	x	-18
CCOc1cc(/C=N/Nc2ccc(C(=O)O)cc2)ccc1OC(=O)c1ccccc1C	-1	75*	6	-1	19	5
COc1ccc(-c2oc3ccccc3c(=O)c2OCC(=O)O)cc1	-6	-9	-1	13	-12	16
O=C(NNc1ccccc1Br)C(O)(c1cccc(C(F)(F)F)c1)c1cccc(C(F)(F)F)c1	-6	101*	27	9	27	7
SMILES	TIM10 inh	SKKanGAS inh	tim10-1 inh	tim23-1 inh	PfHsp90 set2	NALP3 yeast inh
Cc1ccccc1CC1(CO)CCCN(C(=O)CCCN2CCCCC2=O)C1 (configuration not stated)	-1	-6	0	23	x	3
CC(=O)O[C@H]1C[C@@]2(C)[C@@H](C[C@@H](O)[C@H]3[C@@]4(C)CC[C@@H](O)[C@@H](C)C4CC[C@@]32C)/C1=C(\CCC=C(C)C)C(=O)O (some centres not stated)	x	73*	x	x	5	x
O=C(Oc1ccc(NC2=C(Cl)C(=O)c3ccccc3C2=O)cc1)c1ccc([N+](=O)[O-])cc1	x	54*	x	x	10	x
FC(F)(F)c1cc(CCN2C(=S)NC[C@@H]2CC2CCCCC2)cc(C(F)(F)F)c1	19	68*	28	22	10	26
O=C(Nc1nc(-c2ccc3c(c2)OCCO3)cs1)c1ccco1	-10	56*	6	22	x	33
O=C(NC(=S)NNC(=O)c1cnccn1)c1ccc(F)cc1	3	29	-31	17	-65	15
Cc1ccc(S(=O)(=O)Nc2ccc(F)cc2)cc1C(=O)N1CCOCC1	-3	x	-11	-2	x	5
O=C(CSc1nc2ncc(Cl)cc2[nH]1)N(Cc1ccccc1)C1CCS(=O)(=O)C1 (configuration not stated)	7	-6	9	17	x	5
Cc1ccc2c(Cl)cc(Cl)c(OCC(=O)NC(C)(C)C)c2n1	13	50*	7	14	-56	7
CCOCCCN(C)C1CCN(C(=O)c2oc3ccccc3c2NC(=O)COc2ccc(F)cc2)CC1	3	-1	-2	-17	5	19
Cc1ccc(Nc2nc3nonc3[nH]c2=O)cc1Cl	1	106*	12	18	3	20
Cc1cccc(CN2CCN(Cc3cccc(-n4cccn4)c3)CC2CCO)n1 (configuration not stated)	-4	2	14	9	20	20
Cc1oc2cc(Br)c(O)c(Br)c2c1-c1ccccc1	x	83*	x	x	-27	x
Cc1ccc2cc(CCNC(=O)c3cccs3)c(=O)[nH]c2c1	4	x	-2	3	-5	13
O=c1/c(=C\c2cccc(O)c2)sc2nc(-c3ccccc3)c(-c3ccccc3)n12	11	70*	23	28	-152	-17
O=C(O)c1cc(S(=O)(=O)NCCOc2ccccc2)ccc1Cl	6	x	-7	-1	13	7
COC(=O)C1CCN(C(=O)C2CCC(=O)N(CCc3cccc(F)c3)C2)CC1 (configuration not stated)	1	-4	1	5	-4	-3
CCOc1ccc(N2C(N)=NC(N)=NC2(C)C)cc1	-2	95*	-6	-5	26	25
COc1ccc(-c2noc(-c3ccc4c(c3)OCO4)n2)cc1	-4	2	9	-11	-5	9

Bioassay records from PubChem.
